Shown are actives, neighbours in structure and some others; about 2.8% of the full set was active somewhere.
pPAFAH inh – inhibitors of human plasma PAF acetylhydrolase (pPAFAH); AID 463082; 1.5% of 330,000 active; inhibition, % at 3.39 µM; recombinant pPAFAH, FP-rhodamine probe fluorescence polarization;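 active = inhibition above the mean inhibition across the screen plus 3 SD, cut at about 25% in these data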;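 also: inhibitors block binding of the rhodamine activity-based probe so polarization drops; 0% = enzyme with DMSO and 100% = wells lacking pPAFAH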
PAFAH2 inh – inhibitors of human PAFAH2; AID 492956; 0.99% of 340,000 active; recombinant PAFAH2, FP-rhodamine activity probe, fluorescence polarization; Q99487; inhibition, % at 3.39 µM;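 active = inhibition above the mean over all tested compounds plus 3 SD, cut at about 30% in these data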;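 also: inhibitors block probe labeling of enzyme so polarization drops; 0% = enzyme with DMSO and 100% = wells lacking PAFAH2 protein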
PAFAH1B3 inh – inhibitors of human PAFAH1B3 | recombinant PAFAH1B3, FP-rhodamine probe, fluorescence polarization | inhibition, % at 3.39 µM | 0.28% of 340,000 active;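 active = inhibition above the screen-wide average of all tested compounds plus 3 SD, cut at about 25% in these data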;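 also: 0% = enzyme with DMSO only and 100% = wells lacking PAFAH1B3 protein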
Target sequence (Q15102 whole entry, looked up): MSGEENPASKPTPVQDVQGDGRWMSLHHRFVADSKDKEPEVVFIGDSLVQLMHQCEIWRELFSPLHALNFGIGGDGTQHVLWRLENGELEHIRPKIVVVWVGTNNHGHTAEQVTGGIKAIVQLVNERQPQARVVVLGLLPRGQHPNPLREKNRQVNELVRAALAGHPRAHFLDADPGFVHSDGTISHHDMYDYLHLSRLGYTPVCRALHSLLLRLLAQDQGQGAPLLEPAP
DAGLB inhibitor – diacylglycerol lipase beta (human) inhibition; Q8NCG7; HEK293T DAGLB membrane lysate, EnzChek fluorogenic substrate; inhibition, % at 5.17 µM; 0.059% of 340,000 active; AID 504411; in the data active = inhibition above about 34%;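 also: 0% = enzyme with vehicle and 100% = wells lacking enzyme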
HTRA1 inh – HTRA1 (human) protease inhibition; Q92743; recombinant HTRA1, FP-rhodamine activity-based probe, fluorescence polarization; inhibition, % at 5.96 µM; 0.5% of 340,000 active; AID 504803; in the data active = inhibition above about 36%;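 also: 0% = enzyme with DMSO and 100% = wells lacking enzyme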
PAFAH1B2 inh – blocks human PAF acetylhydrolase 1b catalytic subunit 2. 1.2% of 340,000 active. inhibition, % at 3.39 µM. recombinant PAFAH1B2, FP-rhodamine activity probe, fluorescence polarization. P68402. AID 492953;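 active = inhibition above the mean of all tested compounds plus 3 SD, cut at about 24% in these data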;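 also: 0% = enzyme with DMSO and 100% = wells lacking PAFAH1B2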
Target sequence (P68402 whole entry, looked up): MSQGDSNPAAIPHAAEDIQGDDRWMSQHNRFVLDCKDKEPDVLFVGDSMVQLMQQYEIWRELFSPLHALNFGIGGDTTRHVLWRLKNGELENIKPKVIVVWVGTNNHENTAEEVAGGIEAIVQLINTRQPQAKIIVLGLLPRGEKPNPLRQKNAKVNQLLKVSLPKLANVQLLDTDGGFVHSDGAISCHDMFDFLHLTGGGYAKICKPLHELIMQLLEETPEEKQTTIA
HTRA1 inh conf – HTRA1 (human) inhibition, confirmation | shares compounds with HTRA1 inh | inhibition, % at 5.96 µM | 66% of 1,600 active | recombinant HTRA1, FP-rhodamine activity-based probe, fluorescence polarization;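 active = mean inhibition over three repeats above a set limit taken from the earlier primary screen, cut at about 37% in these data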;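 also: 0% = HTRA1 with DMSO and 100% = wells lacking HTRA1; inhibitors block probe binding so polarization drops and inhibition rises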
Starred values were filed as active, the others as inactive; nt = no result shown.

SMILES	pPAFAH inh	PAFAH2 inh	PAFAH1B3 inh	DAGLB inhibitor	HTRA1 inh	PAFAH1B2 inh	HTRA1 inh conf
Cc1cc(C(=O)CCC(=O)N(C)CC(=O)Nc2ccccc2Br)c(C)s1	-3	3	-11	0	-6	-5	nt
COC(=O)C1=C(C)NC(=O)/C1=C\c1cc(C)n(-c2cc(C)cc(C)c2)c1C	15	6	4	9	53*	2	35
O=C(COC(=O)C1=Cc2ccccc2OC1)NCc1ccco1	4	20	-4	-5	-3	-7	nt
COc1ccc(S(=O)(=O)NNC(=O)C23CC4CC(CC(C4)C2)C3)cc1	nt	-4	6	2	3	17	nt
O=C1C(Cl)=C(NC(=O)c2ccccc2)C(=O)C(Cl)=C1NC(=O)c1ccccc1	5	-15	19	-1	37*	-1	-2
COCCN(C(=S)Nc1cccc(C)c1)C(C)c1cccnc1 (stereo not given)	6	-7	2	0	3	1	nt
CCN(CC)c1ccc(N=Cc2ccc(N(CC)CC)cc2O)cc1	29*	-1	4	9	65*	1	6
COc1ccc2[nH]c3c(c2c1)CCNC3c1ccc([N+](=O)[O-])o1 (stereo not given)	10	7	10	1	43*	11	47*
Cc1cccnc1Nc1nc(-c2ccc(O)c(O)c2)cs1	24	-1	21	9	81*	-2	70*
COC(=O)c1cc(NS(=O)(=O)c2ccc(N3CCOCC3)c([N+](=O)[O-])c2)cc(C(=O)OC)c1	5	5	5	8	-6	-1	nt
CCOC(=O)C1=C(COC(=O)c2cccc(NC(C)=O)c2)NC(=O)NC1C (stereo not given)	1	6	3	1	0	2	nt
CN(C)c1ccc(C=c2c3cc([N+](=O)[O-])ccc3n3c2cc(-c2ccccc2)[n+]3C)cc1	nt	23	13	34	92*	10	41*
O=C(NN=C1CCN(Cc2ccccc2)CC1)c1cc(Br)ccc1O	16	12	9	7	40*	-1	13
CCN(CC)C(=O)c1ccc(-c2nnc(Nc3ccc(C(=O)N(C)C)cc3)c3ccccc23)cc1	-2	1	8	0	-2	0	nt
CC(C)(C)NC(=S)Nc1ccc(Br)cc1	0	2	9	-7	0	0	nt
N#CC1=C(N)N(c2ccc(Br)cc2)C2=C(C(=O)CCC2)C1c1cccnc1 (stereo not given)	4	10	4	3	46*	7	-1
Cc1ccc(/C(N)=N/OC(=O)CSc2ccccc2)cc1	5	5	-1	-9	-2	7	nt
COc1ccccc1NC(=O)COC(=O)c1cc(C)oc1C	1	6	2	-9	-8	1	nt
CN(/N=C\c1ccc(O)c(O)c1)c1nc(-c2ccccc2)cc(-c2ccccc2)n1	23	-12	-12	4	39*	7	66*
C=CCN1CCc2c(cc(O)c(O)c2Br)[C@@H](c2ccccc2)C1	0	0	9	4	51*	4	68*
Cc1nc2ccccc2n2c(O)c(CC(=O)O)cc12	27*	26	13	-30	55*	18	40*
S=C(N=Nc1ccccc1)NNc1ccccc1	5	7	4	11	43*	9	43*
Oc1c(C(c2ccc(Cl)cc2)N2CCCC2)cc(Cl)c2cccnc12 (stereo not given)	3	-1	15	-7	41*	3	60*
CC(C)(C)c1nc2scc(-c3cccs3)c2c(=O)o1	0	1	1	0	-3	4	nt
COc1cc(/C=N/Nc2cccc(C)c2)cc(Br)c1O	nt	21	2	-1	38*	3	30
SMILES	pPAFAH inh	PAFAH2 inh	PAFAH1B3 inh	DAGLB inhibitor	HTRA1 inh	PAFAH1B2 inh	HTRA1 inh conf
CC1(C)C=Cc2c(c3c(c4c(=O)c(-c5ccc(O)cc5)coc24)OC(C)(C)CC3)O1	26*	8	11	1	36*	0	20
Cc1cc(C)n2nc(CNS(=O)(=O)c3ccc(CC(C)C)cc3)nc2n1	8	-4	2	0	-2	-3	nt
NS(=O)(=O)c1ccc(NC(=O)COC(=O)C23CC4CC(CC(C4)C2)C3)cc1	-1	1	0	-2	-18	18	nt
COc1cc(C)ccc1OCC(=O)OCC(=O)NCC1CCCCC1	5	-2	10	1	10	4	nt
CC(C)c1nnc(NC(=O)CC23CC4CC(CC(C4)C2)C3)s1	-4	1	2	-3	-1	21	nt
Oc1ccc(CN2CCCc3ccccc32)c2cccnc12	14	4	5	7	39*	0	35
O=C(O)COc1ccc(/C=N/NC(=O)c2cccc3ccccc23)cc1	5	-6	13	-2	-5	2	nt
CCOC(=O)c1c2c(n(-c3ccc(OC)cc3)c1C)C(=O)C(=O)c1ccccc1-2	nt	56*	77*	16	47*	31*	45*
OCC[C@H]1C[C@@H](O)[C@H](O)[C@]2(CCCO2)O1	7	7	13	3	4	-6	nt
CN(C)S(=O)(=O)c1ccc(Cl)c(NC(=O)COC(=O)c2cc(-c3ccccc3)nc3ccccc23)c1	-7	-17	-21	-2	-32	-11	nt
N#Cc1c(Nc2ccccc2)sc(C(=O)c2ccccc2)c1N	21	5	10	1	0	-2	nt
COc1cccc2c1C(=O)c1c(O)c3c(c(O)c1C2=O)C[C@@](O)(C(=O)CO)C[C@@H]3OC1CC(N)C(O)C(C)O1 (stereo not given in full)	nt	54*	52*	-21	73*	52*	65*
CC(C)(c1ccc(O)cc1)c1ccc(O)c(C(=O)O)c1	nt	nt	nt	-2	-12	nt	nt
COc1cc(Cl)ccc1OCc1cc(C(=O)N(C)CCc2cnn(C)c2)no1	3	-3	2	3	1	4	nt
COc1ccc(-c2cc(-c3c(O)c(OC)c4occc4c3OC)[nH]n2)cc1	18	1	7	1	13	4	nt
COc1ccc(NC(=O)c2cccnc2)cc1	-2	3	6	-1	1	-4	nt
Cc1cccc(NC(=S)NCc2ccc3c(c2)cc(C)n3C)c1C	11	11	2	10	50*	1	-1
O=C1CCC/C(=N/Nc2ccc(Cl)cc2)C1	27*	-2	4	6	37*	3	42*
CCN(CC)c1ccc(C=Nc2ccc(N(C)C)cc2)c(O)c1	16	-14	-23	8	38*	-16	-15
CCN(CC)c1ccc(N=Cc2c(C)[nH]c3ccccc23)cc1	16	-8	-3	10	50*	-4	22
Cc1cc(C)cc(CC2CC(=O)N(c3cc(C)ccc3C)C2=O)c1 (stereo not given)	nt	4	10	-2	-4	1	nt
Cc1csc(Nc2cccc3ccccc23)n1	6	-9	-9	2	1	-4	nt
CC1(OC(=O)C2CCCC2)C(=O)C=C2C=C(c3ccsc3)N(c3ccccc3)C=C2C1=O (stereo not given)	20	13	9	7	39*	8	32
